Assay outcomes (PubChem)
Only some compounds are listed: those with a hit (about 7.3% of all), similar ones and a draw of the others.
Rab9 promoter act: qHTS Assay for Rab9 Promoter Activators; hit rate 2.8% among 320,000; Potency, µM (highest dose often 9.22 µM), inactives show top-dose activation, negative = inhibition, hits mostly activators; Huh7 Rab9 promoter-luciferase reporter, luminescence, 24 h; also: % of control where 0% means no effect; nearly all actives have a fitted effect of over 60% in size
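Huh7 reporter line, Rab9 promoter upstream of luciferase. Compound exposure 24 h at 37 °C in reduced-serum medium with 10% FBS. Read-out: luminescence.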
NPC1 prom act: qHTS Assay for NPC1 Promoter Activators; Huh7 NPC1 promoter luciferase reporter, 24 h; Potency, µM (top dose mostly 9.22 µM), inactives show at the highest dose activation, usual class: activators; hit rate 2.4% among 320,000; AID 485313, 2010; also: % of control where 0% means no effect; nearly all actives have a fitted effect of over 60% in size
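NPC1 promoter–luciferase Huh7 cells; 24 h compound; luminescence.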
FLuc modulator: qHTS profiling assay for firefly luciferase inhibitor/activator using purifed enzyme and Km concentrations of substrates (counterscreen for miR-21 project); Luciferin 4-monooxygenase (Photinus pyralis), P08659; hit rate 6.9% among 360,000; purified FLuc, Km substrates, luminescence inhibition; Potency, µM (series often up to 57.5 µM), inactives show at the highest dose activity change, negative = inhibition, hits mostly inhibitors;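 also: plate controls were vehicle for no effect and reference inhibitor for full effect; nearly all actives have a fitted effect of over 55% in size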
Target sequence (P08659 whole entry, looked up): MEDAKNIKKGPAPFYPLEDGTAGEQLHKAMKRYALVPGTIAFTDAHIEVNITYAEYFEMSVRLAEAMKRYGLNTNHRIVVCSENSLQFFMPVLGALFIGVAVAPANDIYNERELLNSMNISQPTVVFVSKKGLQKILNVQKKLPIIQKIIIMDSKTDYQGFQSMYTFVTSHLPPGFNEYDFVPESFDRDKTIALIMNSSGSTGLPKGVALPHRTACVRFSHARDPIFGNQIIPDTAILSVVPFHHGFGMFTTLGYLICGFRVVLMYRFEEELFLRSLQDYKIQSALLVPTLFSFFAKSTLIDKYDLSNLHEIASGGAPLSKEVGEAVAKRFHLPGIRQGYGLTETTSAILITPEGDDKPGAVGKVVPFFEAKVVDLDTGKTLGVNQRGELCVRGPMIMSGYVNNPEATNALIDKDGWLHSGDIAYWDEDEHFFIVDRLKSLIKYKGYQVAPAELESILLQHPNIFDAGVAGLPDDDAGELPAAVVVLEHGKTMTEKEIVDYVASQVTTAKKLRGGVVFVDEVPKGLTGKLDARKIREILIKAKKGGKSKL
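Purified P. pyralis luciferase (10nM final) with 10uM D-luciferin and 10uM ATP (Km levels) in 50mM Tris acetate pH 7.5, 10mM Mg acetate, 0.01% Tween-20, 0.05% BSA; qHTS 6-point titration, ~60 µM downward; luminescence read.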
uPA generation: qHTS for Inhibitors of Cell Surface uPA Generation; cell surface uPA generation assay, qHTS; Potency, µM (highest dose often 38.3 µM), inactives show top-dose activity change, negative = inhibition, usual class: inhibitors; hit rate 0.31% among 330,000; active = well fitted inhibition curve with a large enough effect; inconclusive = small, poorly fitted or top-dose-only effect; inactive = no such curve, though single readings can be large or run the other way; tested in mouse RAW 264.7 cells; also: % is scaled to controls: 0 for no effect and ±100 for the full control effect; nearly all actives have a fitted effect of over 55% in size
ELG1 genotoxic: qHTS screen for small molecules that induce genotoxicity in human embryonic kidney (HEK293T) cells expressing luciferase-tagged ELG1; HEK293T ELG1-luciferase reporter, luminescence, 16 h; Potency, µM (titrated, usually from 46 µM), without a hit: at the top dose activity change, positive = activation, actives largely listed as activators; hit rate 1.3% among 330,000; also: % of control where 0% means no effect; nearly all actives have a fitted effect of over 60% in size
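Reporter readout depends on ELG1 protein level, which increases with genetic stress. After 16 hr compound exposure at 37 °C, luciferase activity was quantified using ONE-Glo.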
SMN2 splice enh: qHTS Assay for Enhancers of SMN2 Splice Variant Expression; Potency, µM (series often up to 46.1 µM), without a hit: at the highest dose activity change, positive = activation, usual class: activators; hit rate 2.8% among 210,000; AID 1458, 2008; HEK293 SMN2-luciferase splicing reporter, luminescence, 30-36 h; also: % of control where 0% means no effect; nearly all actives have a fitted effect of over 55% in size
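HEK293 cells carry an SMN2 minigene-luciferase reporter in which exon 7 inclusion puts luciferase in frame. Cells were seeded at 2000 cells/well, attached for 10-12 hours, then exposed to compounds for 30-36 hours at 37C before ONE-Glo luminescence.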
* hit, by the source's call; ? = inconclusive; · = no result given. Unless noted, calls follow the shape of the dose curve; as a rule, active = well fitted curve in the direction sought with a large enough effect; inconclusive = small, poorly fitted or top-dose-only effect, or another doubt; inactive = no such curve, though single readings can be large; an effect the other way counts as inactive or inconclusive. Potency is read from the fitted curve at half-maximal effect.

SMILES	Rab9 promoter act	NPC1 prom act	FLuc modulator	uPA generation	ELG1 genotoxic	SMN2 splice enh
COc1ccc2nc(NC(=O)c3ccoc3C)sc2c1	0.45µM*	0.63µM*	1.2µM*	?	?	2µM*
Cc1ccc(S(=O)(=O)N2CCN(Cc3cc(C(C)(C)C)ccc3O)CC2)cc1	0%	-2%	2%	?	-8%	·
O=C(/C=C/c1ccco1)Nc1ccccc1C(=O)O	2.8µM*	2µM*	2.7µM*	-13%	10µM*	13µM*
CCc1cc2cc(C(=O)N3CCN(c4ccccc4)CC3)sc2s1	1%	-1%	7%	2%	-1%	7%
COc1ccccc1NC(=O)CN1C(=O)c2cccc3cccc1c23	·	·	-1%	·	·	-44%
c1cc(-c2noc(CC3CCCCC3)n2)ccn1	2%	11%	?	1%	?	·
O=C(/C=C/Nc1ccc(F)c(F)c1)c1ccc(Br)cc1	2.5µM*	2µM*	1.5µM*	3%	?	13µM*
CCCCC(=O)OCC(=O)Nc1ccc(SC(F)F)cc1	4%	2%	21µM*	-6%	2%	-5%
COc1ccc(-c2nc(Cn3c(SCc4ccccc4F)nc4cccnc43)c(C)o2)cc1	·	·	13µM*	·	·	·
O=C(Nc1ccccc1)N1CCC2(CC1)CCN(C(=O)c1cnccn1)CC2	·	·	·	·	·	-11%
CCOc1ccc(Nc2nc3ccccc3n3cnnc23)cc1	-11%	2%	13µM*	4%	-1%	·
CCC(C(=O)O)N1C(=O)/C(=C/C(C)=C/c2ccccc2)SC1=S (stereo not given)	4%	-5%	-2%	-2%	0%	·
O=C(c1cc(COc2cccc(C(F)(F)F)c2)on1)N1C[C@@H]2CCC[C@H]1C2	?	-15%	24µM*	1%	?	·
CCc1ccc(S(=O)(=O)c2cn(C)c3cc(N4CCN(CC)CC4)c(F)cc3c2=O)cc1	·	·	0%	·	·	·
C/C(=N\NC(=O)c1c[nH]c2ccccc12)c1ccccn1	?	2.5µM*	11µM*	-11%	?	24%
COc1cccc(C(=O)Nc2cccc(-c3cn4ccsc4n3)c2)c1OC	·	·	15µM*	·	·	·
CCOC(=O)C1CCN(C(=O)c2ccc3c(c2)NC(=O)/C(=C\c2ccc(C)cc2)S3)CC1	1%	-5%	24µM*	6%	0%	·
O=C(CSCc1ccc(F)cc1)N1CCc2c([nH]c3ccccc23)C1c1ccc(F)cc1 (stereo not given)	·	·	4%	·	·	·
CCOC(=O)/C=C/C(=O)N1CCc2ccccc21	4%	0%	11µM*	-3%	1%	-6%
O=C(/C=C/c1ccccc1)c1ccccn1	?	?	1.3µM*	3%	19%	-11%
CCc1ccc(N(CC)C(=O)Cn2c(=O)oc3ccccc32)cc1	·	·	-1%	·	·	3%
CCn1c(=NC(=O)c2ccc(S(=O)(=O)N3CCCC3)cc2)sc2cc(Br)ccc21	·	·	-4%	·	·	7%
CCc1ccc(NC(=O)c2sc3nc4n(c(=O)c3c2C)CCC4)cc1	?	28%	15µM*	-15%	9%	·
COC(=O)N[C@@H](/C=C/c1ccccc1)C[N+](=O)[O-]	·	·	·	·	·	2%
O=C(C=Cc1ccco1)c1ccc2ccccc2c1	·	·	·	2%	·	·
SMILES	Rab9 promoter act	NPC1 prom act	FLuc modulator	uPA generation	ELG1 genotoxic	SMN2 splice enh
Cc1cc(C)n(CC(=O)N2CCCC(C(=O)c3cccc(OC(C)C)c3)C2)n1 (stereo not given)	-14%	-1%	3%	0%	-6%	·
Cc1ccc(NC(=S)N2CCN(Cc3ccccc3)CC2)cc1	14%	0%	12µM*	-9%	34%	-58%
Cn1c(/N=C/c2c[nH]c3ccccc23)nc2ccccc21	5%	0%	0.13µM*	1%	-2%	·
O=C1C2C3C=CC(C3)C2C(=O)N1CCCCCCN1C(=O)C2C3C=CC(C3)C2C1=O (stereo not given)	4µM*	-19%	4.3µM*	1%	?	·
CCc1ccc(-c2nc(CCl)cs2)cc1	?	?	3.8µM*	-12%	?	·
CO/N=C/c1ccc(N2CCCC2)c([N+](=O)[O-])c1	20%	9%	17µM*	-3%	-1%	-28%
O=C(N/N=C/c1ccc2c(c1)OCO2)c1ccc(COc2cccc3cccnc23)cc1	?	18%	5.4µM*	-18%	0%	7%
COc1ccc(-c2oc3ncnc(NCCCN4CCOCC4)c3c2-c2ccc(OC)cc2)cc1	-3%	-1%	2%	-4%	-4%	-16%
CC1=Nc2cc(C(=O)N3CCCC3)ccc2Sc2c(C)ccc(C)c21	17%	-2%	1%	4µM*	-6%	·
COc1ccc(CCC(=O)Nc2sccc2C#N)cc1	2µM*	4µM*	17µM*	-3%	6.5µM*	16µM*
Cc1c(-c2cccc(NC(=O)c3ccc(F)c(F)c3)c2)nc2ncccn12	·	·	-15%	·	·	·
COc1ccc(CNC(=O)c2cnn(-c3ccccc3)c2-n2cccc2)cc1OC	·	·	-1%	·	·	·
Cc1noc(C)c1S(=O)(=O)N(CC(=O)NC1CCC(C)CC1)c1ccc(C(C)C)cc1 (stereo not given)	0%	-22%	1%	-4%	1%	·
CCc1ccc(N/C(=N/c2nc(C)cc(C)n2)NC(C)=O)cc1	-8%	3%	-1%	6%	-7%	·
O=c1[nH]c2ccc(NCc3ccc(F)cc3)cc2[nH]1	15%	14%	17µM*	-14%	-6%	·
Cc1cccc(NC(=O)c2ccccc2-c2ccccc2)c1	-8%	-7%	1%	-3%	-2%	-4%
CCS(=O)(=O)N1Cc2ccccc2CC1C(=O)Nc1nc2ccccc2s1 (stereo not given)	10%	1%	5.4µM*	?	2.3µM*	-47%
COc1ccc(/C=N/OC(=O)Nc2ccc(Cl)cc2)c(OC)c1	14%	3%	12µM*	-1%	15%	·
CCOc1ccc(CCNC(=O)c2ccc3nc(N4CCC(C)CC4)sc3c2)cc1OCC	·	·	-13%	·	·	-14%
Cn1c(CCN2CCN(c3ccccc3)CC2)nc2cc(NC(=O)c3ccco3)ccc21	4.5µM*	5%	-13%	-6%	-6%	-14%
CCc1ccc(S(=O)(=O)c2nnn3c2nc(NCCNC(C)=O)c2cc(Cl)ccc23)cc1	·	·	2%	·	·	-1%
CCOc1ccc(NC(=O)CSc2nccn2C)cc1	?	21%	?	-3%	?	?
Cc1ccc(Nc2nnc(-c3ccccc3N)o2)cc1C	3.5µM*	3.5µM*	2.7µM*	-3%	?	·
